Data on 19 compounds can be found in article PMC4552634, “A New Set of Chemical Starting Points with Plasmodium falciparum Transmission-Blocking Potential for Antimalarial Drug Discovery” (PLoS ONE, 2015).

The campaign covered roughly 13,000 compounds. About 3,200 (25%) showed an effect of 50% or more. The list shows a part of the results.

The test system of the test is P. falciparum stage V gametocytes. Further details: BacTiter-Glo ATP luminescence viability of purified stage V gametocytes in 384-well plates, per cent inhibition versus DMSO. The conditions noted are these: 48 h, 5 µM; inhibitor.
By % Inhibition is commonly meant the relative decrease from the control value, in per cent. As for `Cc1ccc(Cn2c(N3CCC(C(=O)NCc4cccs4)CC3)nc3ccccc32)cc1` [TCMDC-124400], the “% Inhibition” value is 16.64%.
For the compound `Cc1cc(OCC(=O)Nc2ccc(-c3nc4ccccc4[nH]3)cc2)cc(C)c1Cl` [TCMDC-125674], the “% Inhibition” value is on record as -10.97%.
For `Cc1cc2nc(-c3ccc(SCC(=O)Nc4ccc5c(c4)OCCO5)nc3)[nH]c2cc1C` [TCMDC-125353] the value was 21.88%.
As to `Cc1ccc(-c2ccc3c(c2)C=C(C(=O)NC2CCN(CCNC(=O)c4cccs4)CC2)CCC3)cc1` [TCMDC-141949], the “% Inhibition” value is recorded as -0.2388%.
As for `CC(Sc1nc(-c2ccccc2)c(-c2ccccc2)o1)C(=O)NC1CC1` (stereo not shown) [TCMDC-125313], the “% Inhibition” value came out at 34.01%.
In the case of `COc1ccc(-c2ccc(CNC(=O)c3ccc(C#N)cc3)c(F)c2)cc1CN1CCCN(C)CC1` [TCMDC-133368], the “% Inhibition” value worked out at -37.75%.
With `CC(C)CN1CCN(c2nc(C#N)c3c(c2C(=S)NC2CCCCC2)CC(C)(C)OC3)CC1` [TCMDC-124173], the “% Inhibition” value is listed as 83.9%.
In the case of `Cc1cc2nc(-c3ccc(/C=C/C(=O)NCCCc4ccccc4)cc3)[nH]c2cc1C` [TCMDC-140436], the “% Inhibition” value is given as -5.063%.
For `Cn1nc(C(=O)N2CCC(c3[nH]ncc3Cc3ccccc3)CC2)c2ccccc2c1=O` [TCMDC-124642] the value was 16.79%; for `Clc1ccc2c(NCCc3ccccn3)ccnc2c1` [TCMDC-123461], 8.42%.
With `Cc1cccc2[nH]c(-c3cccc(-c4ccc(NC(=O)Cc5cnc[nH]5)cc4)c3)nc12` [TCMDC-136951], the “% Inhibition” value was 17.26%.
`COc1ccc(NC(=O)Nc2ccc(-c3cccc(-c4nc5c(C)cccc5[nH]4)c3)cc2)cc1` [TCMDC-133245]: the “% Inhibition” value is reported as -21.29%.
Regarding `CC(=O)N[C@H](C(=O)Nc1ccc(-c2ccc(-c3nc4cc(C(F)(F)F)ccc4[nH]3)s2)cc1)C(C)C` [TCMDC-136852], the “% Inhibition” value turned out to be -48.64%.
With `CCc1cc(Cc2cnc(N)nc2N)cc(CC)c1OC` [TCMDC-137697] the figure was -15.83%.
For `CN(c1ccc(NC(=O)CCOc2ccccc2)cc1)C1CCN(Cc2cccc(O)c2)CC1` [TCMDC-134988], the “% Inhibition” value came to 49.59%.
Turning to `COc1ccc(NC(=O)c2ccc(C=Cc3ccc(C(F)(F)F)cc3)cc2)cc1N1CCN(C)CC1` [TCMDC-138674], the “% Inhibition” value is given as 15.84%.
On to `CC1CC(NCCCNc2cc(=O)c3ccccc3[nH]2)c2cc(Cl)c(Cl)c(Cl)c21` (stereo not shown) [TCMDC-139479], for which the “% Inhibition” value is 22.71%.
With `CC1CCN(CCNC(=O)c2ccc3c(=O)n(Cc4ccc(Cl)cc4)c(=S)[nH]c3c2)CC1` [TCMDC-125693] the figure was -28.57%.
As to `Cc1[nH]c2ccccc2c1C(=O)C(C)Sc1nnc(-c2ccccc2Br)[nH]1` (stereo not shown) [TCMDC-125114], the “% Inhibition” value is reported as 93.54%.
